In PubChem BioAssay (NCATS):
Where “and” joins values, the source holds several entries; their conditions need not be identical. Equal values may be shown once. Records with an inconclusive call do not appear. A call without a number means that no potency is given here. Calls of active or inactive are those of the source. Calls come from the whole dose curve; as a rule, active = well fitted curve in the direction sought with a large enough effect; inconclusive = small, poorly fitted or top-dose-only effect, or another doubt; inactive = no such curve, though single readings can be large; an effect the other way counts as inactive or inconclusive.

Columns and labels:
[1] = qHTS for Inhibitors of Ubiquitin-specific Protease USP2a Using CHOP2 as the Reporter: K633 Counterscreen (AID 652168); note: series mostly up to about 57 µM
How it was run: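 Detection-system control: fluorescence of K48-linked DiUb-4IQF substrate (100 nM as added) tracked over time, Ex 525/Em 598, with pinned compounds and no enzyme, in pH 8 Tris buffer containing beta-mercaptoethanol and 0.05% Chaps.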

[2] = qHTS for Inhibitors of Ubiquitin-specific Protease USP2a Using CHOP2 as the Reporter: Cytotox Assay (AID 652170);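 note: HCT116 human colon cancer cells at 600 per well; series mostly up to about 46 µM; nearly all actives have a fitted effect of over 70% in size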
How it was run: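 Cytotoxicity read as ATP luminescence (CellTiter-Glo) after 72 hr compound treatment at 37 deg C. Cells: HCT116, 600/well in DMEM plus 10% FBS. Normalization between DMSO-treated cells and cell-free wells.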

[3] = target: Ubiquitin carboxyl-terminal hydrolase 2 (Homo sapiens) (UniProt O75604); test: qHTS for Inhibitors of Ubiquitin-specific Protease USP2a Using CHOP2 as the Reporter: K484 Substrate (AID 652173);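 note: cleavage of internally quenched K48 di-ubiquitin substrate measured as rising fluorescence over time; potency is the fitted concentration of half-maximal effect; nearly all actives have a fitted effect of over 70% in size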
Ubiquitin carboxyl-terminal hydrolase 2 (Homo sapiens), sequence (O75604 whole entry, looked up): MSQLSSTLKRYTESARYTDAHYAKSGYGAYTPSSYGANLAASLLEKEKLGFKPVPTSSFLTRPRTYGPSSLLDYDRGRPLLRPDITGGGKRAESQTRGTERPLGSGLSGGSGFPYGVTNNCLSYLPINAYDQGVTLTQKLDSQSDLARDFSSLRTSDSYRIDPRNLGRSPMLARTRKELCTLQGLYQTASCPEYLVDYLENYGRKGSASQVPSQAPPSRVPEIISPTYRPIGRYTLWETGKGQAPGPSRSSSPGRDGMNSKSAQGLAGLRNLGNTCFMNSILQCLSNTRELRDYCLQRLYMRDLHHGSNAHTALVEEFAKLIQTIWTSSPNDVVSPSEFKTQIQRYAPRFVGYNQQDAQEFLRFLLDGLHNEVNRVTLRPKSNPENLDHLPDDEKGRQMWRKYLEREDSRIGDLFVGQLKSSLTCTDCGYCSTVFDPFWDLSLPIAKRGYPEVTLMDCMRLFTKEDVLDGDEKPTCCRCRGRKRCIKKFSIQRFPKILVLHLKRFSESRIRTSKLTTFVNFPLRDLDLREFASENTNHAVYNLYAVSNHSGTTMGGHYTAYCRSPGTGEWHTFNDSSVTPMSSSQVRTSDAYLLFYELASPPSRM
How it was run: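 Kinetic fluorescence (Ex 525/Em 598) tracked cleavage of an internally quenched K48 di-ubiquitin substrate, added as a 100 nM solution. The enzyme was added as a 5 nM USP2 solution before compound pinning, with no-enzyme controls. Buffer: Tris pH 8, beta-mercaptoethanol, CHAPS.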

SMILES | outcome [1] | Potency [2] | Potency [3]
O=C(Nc1nc(-c2ccccc2)cs1)c1ccncc1NS(=O)(=O)c1ccccc1F | inactive | inactive | 2.43 µM (active)
CCCc1ccc(C(=O)Nc2ccc(S(=O)(=O)Nc3nccs3)cc2)cc1 | inactive | inactive | 21.7 µM (active)
Cc1ccc(-c2cc(C(=O)Nc3ccc(S(=O)(=O)O)cc3)c3ccccc3n2)cc1C | inactive | inactive | 13.7 µM (active)
O=S(=O)(Nc1nccs1)c1ccc(Nc2nc(-c3ccc(F)cc3)cs2)cc1 | inactive | inactive | 3.06 µM (active) and 9.68 µM (active)
Cc1ccc(S(=O)(=O)Nc2cnccc2C(=O)Nc2ccc3ccccc3c2)cc1 | inactive | – | 6.11 µM (active)
O=C(Nc1nc(-c2ccccc2)cs1)c1ccncc1NS(=O)(=O)c1cccc(Cl)c1 | inactive | – | 3.85 µM (active)
O=C(Nc1nc(-c2ccccc2)cs1)c1ccncc1NS(=O)(=O)c1ccc(-c2ccccc2)cc1 | inactive | – | 1.53 µM (active)
O=C1CCCc2cc(S(=O)(=O)Nc3cnccc3C(=O)Nc3nc(-c4ccccc4)cs3)ccc2N1 | inactive | – | 7.69 µM (active)
O=C(Nc1nc(-c2ccccc2)cs1)c1ccncc1NS(=O)(=O)c1ccc2ccccc2c1 | inactive | – | 1.37 µM (active)
O=C(Nc1nc(-c2ccccc2)cs1)c1ccncc1NS(=O)(=O)c1ccc(F)cc1Cl | inactive | – | 1.93 µM (active)
Cc1ccc(-c2cc(C(=O)Nc3ccc(S(=O)(=O)N(C)Cc4nccs4)cc3)c3ccccc3n2)cc1C | – | inactive | 3.85 µM (active)
